Reference: PubChem BioAssay
Activity calls are given as the source filed them.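 The calls were made as follows, unless noted: active = efflux inhibition above 0.42, the validation set average plus 4 SD; inconclusive = no clear call, values can overlap the other calls; inactive = the rest.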

test system: not listed separately; test: inhibitors of fungal efflux pumps CDR1, CDR2, MDR1, pilot screen, validation compound set, multiplex, phenotypic (AID 588506);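 also: Nile Red retained in cells so higher fluorescence means more efflux inhibition; 0 = negative control wells and 1 = enniatin B 25 µM full block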; conditions: S. cerevisiae pump-expressing triplex, Nile Red efflux flow cytometry; at 10 µM; hits give high values; the pumps come from Candida albicans

Compound	efflux inhibition (fraction of control)
Cc1ccc2[nH]c3c(c2c1)CN(C)CC3	-0.09 (inactive)
COc1ccc2[nH]c3c(c2c1)CCn1c-3nc2ccccc2c1=O	-0.12 (inactive)
CC(=O)O[C@H]1CSC[C@H]1NC(=O)c1ccccc1	-0.28 (inactive)
CC(=O)Oc1ccc2occ(/C=N/c3cc(=O)[nH]c(=S)[nH]3)c(=O)c2c1	0.33 (inactive)
O=C(O)CCSc1nc2ccccc2s1	0.44 (active)
CCOc1ccc(C(=O)/C=C/c2cc(OC)c(OC)c(OC)c2)cc1	0.25 (inactive)
COC(=O)c1cc(OC)c(OC)c(OC)c1[N+](=O)[O-]	0.14 (inactive)
COC(=O)c1[nH]c2ccccc2c1NC(=O)CN1CCN(C/C=C/c2ccccc2)CC1	0.25 (inactive)
Cc1ncc([N+](=O)[O-])n1CC(C)O (stereo not drawn)	0.14 (inactive)
Clc1ccccc1CN1CCc2sccc2C1	0 (inactive)
CC[C@]1(O)C[C@@H]2CN(CCc3c([nH]c4ccccc34)[C@@](C(=O)OC)(c3cc4c(cc3OC)N(C)[C@H]3[C@@](O)(C(=O)OC)[C@H](OC(C)=O)[C@]5(CC)C=CCN6CC[C@]43[C@@H]65)C2)C1	0.59 (active)
O=C(CCCN1CC=C(n2c(=O)[nH]c3ccccc32)CC1)c1ccc(F)cc1	-0.05 (inactive)
CCOc1cccc(N2C(=O)CC(N(CCc3ccc(OC)c(OC)c3)C(=O)CC)C2=O)c1 (stereo not drawn)	-0.2 (inactive)
COC(=O)C1=C(C)NC(C)=C(C(=O)OC)C1c1ccccc1[N+](=O)[O-]	-0.39 (inactive)
CC(COc1ccccc1)NC(C)C(O)c1ccc(O)cc1 (stereo not drawn)	-0.05 (inactive)
COc1ccc2oc(=O)c(-c3nc(C)cs3)cc2c1	-0.05 (inactive)
CC(=O)Oc1cc(C(C)C)c(OCCN(C)C)cc1C	0.1 (inactive)
O=C(NNC(=O)c1cccs1)c1ccco1	-0.05 (inactive)
CC(C)Oc1ccc(C(CC(=O)O)c2ccc(F)cc2)cc1 (stereo not drawn)	0.18 (inactive)
Cc1ccccc1-c1coc2cc(O)ccc2c1=O	-0.05 (inactive)

Compound	efflux inhibition (fraction of control)
CCN(CC)CCOC(=O)C1(C2CCCCC2)CCCCC1	0.25 (inactive)
NC(=O)OCC(COC(N)=O)c1ccccc1	-0.09 (inactive)
CC(C)[N+]1(C)[C@@H]2CC[C@H]1CC(OC(=O)C(CO)c1ccccc1)C2 (stereo partly drawn)	-0.12 (inactive)
Cc1ccccc1OCCSc1nc2ncnc(N)c2[nH]1	0.06 (inactive)
CC(=O)NCCCCCCNC(C)=O	-0.31 (inactive)
CCN(Cc1ccncc1)Cc1nc(Cc2ccccc2Cl)no1	0.25 (inactive)
CCOC(=O)NN1C(=O)c2ccccc2NC1c1ccc(OC)c(OC)c1 (stereo not drawn)	-0.05 (inactive)
COc1ccc2c(c1)c(CC(=O)O)c(C)n2C(=O)c1ccc(Cl)cc1	-0.01 (inactive)
CC1=CC2(O)OCCN(CCO)C2=CC1=O (stereo not drawn)	0.29 (inactive)
Cc1ccccc1C(OCCN(C)C)c1ccccc1 (stereo not drawn)	0.03 (inactive)
COC1(C)CC2C(CC1OC(=O)c1cc([N+](=O)[O-])cc([N+](=O)[O-])c1)C2(C)C (stereo not drawn)	-0.35 (inactive)
O=C1OC(c2ccc(O)cc2)(c2ccc(O)cc2)c2ccccc21	-0.12 (inactive)
Cn1c(=O)c2c(ncn2CC(O)CO)n(C)c1=O (stereo not drawn)	0.22 (inactive)
Cc1cnc(C(=O)N2CCCC(C(=O)c3ccc(Cl)cc3C)C2)cn1 (stereo not drawn)	0.18 (inactive)
CN(C)C(=O)C12CCC(C)(c3nc4ccccc4nc31)C2(C)C (stereo not drawn)	-0.09 (inactive)
CCOC(=O)c1ccc(N2C(=O)C(CC(N)=O)N(CCc3ccc(OC)c(OC)c3)C2=S)cc1 (stereo not drawn)	0.75 (active)
Cc1cnc(C(=O)NCCc2ccc(S(=O)(=O)NC(=O)NC3CCCCC3)cc2)cn1	-0.12 (inactive)
COc1cccc2c1C(=O)O/C2=C/c1ccc2c(c1)OCO2	-0.35 (inactive)
COc1ccc(C2N3CC4(C)CN2CC(C)(C3)C4)cc1OC (stereo not drawn)	-0.09 (inactive)

target: ATP-binding cassette sub-family B member 6 (Homo sapiens) (UniProt Q9NP58); test: ABCB6 transporter inhibitors, pilot screen, K562-ABCB6 cells, flow cytometry, validation set (AID 588550;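 active = inhibition above the screen-wide mean plus 3 SD, about 51%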;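 also: 0% = DMSO wells and 100% = benzethonium chloride 70 µM positive control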); conditions: K562-ABCB6 porphyrin accumulation, 1 h, at 10 µM, hits give high values
Sequence (Q9NP58 whole entry, looked up): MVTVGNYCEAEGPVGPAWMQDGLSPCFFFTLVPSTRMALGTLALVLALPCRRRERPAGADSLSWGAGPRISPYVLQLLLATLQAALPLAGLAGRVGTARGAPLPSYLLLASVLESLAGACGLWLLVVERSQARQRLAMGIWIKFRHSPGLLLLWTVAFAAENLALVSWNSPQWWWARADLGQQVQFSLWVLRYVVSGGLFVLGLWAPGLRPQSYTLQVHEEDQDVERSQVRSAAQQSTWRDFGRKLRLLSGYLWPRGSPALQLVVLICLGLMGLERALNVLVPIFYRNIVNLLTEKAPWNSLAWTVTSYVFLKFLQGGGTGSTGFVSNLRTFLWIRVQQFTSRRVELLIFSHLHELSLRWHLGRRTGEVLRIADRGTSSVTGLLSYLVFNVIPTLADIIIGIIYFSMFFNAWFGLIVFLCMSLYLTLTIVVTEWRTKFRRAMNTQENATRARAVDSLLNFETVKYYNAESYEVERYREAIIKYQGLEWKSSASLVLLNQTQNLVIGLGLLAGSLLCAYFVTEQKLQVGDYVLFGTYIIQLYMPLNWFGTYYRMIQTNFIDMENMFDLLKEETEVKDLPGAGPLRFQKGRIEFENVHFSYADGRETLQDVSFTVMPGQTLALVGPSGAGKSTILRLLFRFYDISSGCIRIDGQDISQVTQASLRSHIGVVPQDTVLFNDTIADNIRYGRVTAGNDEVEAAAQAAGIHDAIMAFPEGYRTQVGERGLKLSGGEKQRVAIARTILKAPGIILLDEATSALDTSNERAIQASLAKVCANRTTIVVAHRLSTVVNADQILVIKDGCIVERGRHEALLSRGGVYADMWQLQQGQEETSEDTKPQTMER

Compound	inhibition
Cc1ccc2[nH]c3c(c2c1)CN(C)CC3	12% (inactive)
COc1ccc2[nH]c3c(c2c1)CCn1c-3nc2ccccc2c1=O	7% (inactive)
CC(=O)O[C@H]1CSC[C@H]1NC(=O)c1ccccc1	12% (inactive)
CC(=O)Oc1ccc2occ(/C=N/c3cc(=O)[nH]c(=S)[nH]3)c(=O)c2c1	10% (inactive)
O=C(O)CCSc1nc2ccccc2s1	8% (inactive)
CCOc1ccc(C(=O)/C=C/c2cc(OC)c(OC)c(OC)c2)cc1	4% (inactive)
COC(=O)c1cc(OC)c(OC)c(OC)c1[N+](=O)[O-]	3% (inactive)
COC(=O)c1[nH]c2ccccc2c1NC(=O)CN1CCN(C/C=C/c2ccccc2)CC1	8% (inactive)
Cc1ncc([N+](=O)[O-])n1CC(C)O (stereo not drawn)	8% (inactive)
Clc1ccccc1CN1CCc2sccc2C1	0% (inactive)
CC[C@]1(O)C[C@@H]2CN(CCc3c([nH]c4ccccc34)[C@@](C(=O)OC)(c3cc4c(cc3OC)N(C)[C@H]3[C@@](O)(C(=O)OC)[C@H](OC(C)=O)[C@]5(CC)C=CCN6CC[C@]43[C@@H]65)C2)C1	8% (inactive)
O=C(CCCN1CC=C(n2c(=O)[nH]c3ccccc32)CC1)c1ccc(F)cc1	6% (inactive)
CCOc1cccc(N2C(=O)CC(N(CCc3ccc(OC)c(OC)c3)C(=O)CC)C2=O)c1 (stereo not drawn)	5% (inactive)
COC(=O)C1=C(C)NC(C)=C(C(=O)OC)C1c1ccccc1[N+](=O)[O-]	12% (inactive)
CC(COc1ccccc1)NC(C)C(O)c1ccc(O)cc1 (stereo not drawn)	9% (inactive)
COc1ccc2oc(=O)c(-c3nc(C)cs3)cc2c1	7% (inactive)
CC(=O)Oc1cc(C(C)C)c(OCCN(C)C)cc1C	10% (inactive)
O=C(NNC(=O)c1cccs1)c1ccco1	16% (inactive)
CC(C)Oc1ccc(C(CC(=O)O)c2ccc(F)cc2)cc1 (stereo not drawn)	5% (inactive)
Cc1ccccc1-c1coc2cc(O)ccc2c1=O	8% (inactive)

Compound	inhibition
CCN(CC)CCOC(=O)C1(C2CCCCC2)CCCCC1	-45% (inactive)
NC(=O)OCC(COC(N)=O)c1ccccc1	5% (inactive)
CC(C)[N+]1(C)[C@@H]2CC[C@H]1CC(OC(=O)C(CO)c1ccccc1)C2 (stereo partly drawn)	11% (inactive)
Cc1ccccc1OCCSc1nc2ncnc(N)c2[nH]1	1% (inactive)
CC(=O)NCCCCCCNC(C)=O	5% (inactive)
CCN(Cc1ccncc1)Cc1nc(Cc2ccccc2Cl)no1	7% (inactive)
CCOC(=O)NN1C(=O)c2ccccc2NC1c1ccc(OC)c(OC)c1 (stereo not drawn)	14% (inactive)
COc1ccc2c(c1)c(CC(=O)O)c(C)n2C(=O)c1ccc(Cl)cc1	10% (inactive)
CC1=CC2(O)OCCN(CCO)C2=CC1=O (stereo not drawn)	7% (inactive)
Cc1ccccc1C(OCCN(C)C)c1ccccc1 (stereo not drawn)	4% (inactive)
COC1(C)CC2C(CC1OC(=O)c1cc([N+](=O)[O-])cc([N+](=O)[O-])c1)C2(C)C (stereo not drawn)	9% (inactive)
O=C1OC(c2ccc(O)cc2)(c2ccc(O)cc2)c2ccccc21	6% (inactive)
Cn1c(=O)c2c(ncn2CC(O)CO)n(C)c1=O (stereo not drawn)	9% (inactive)
Cc1cnc(C(=O)N2CCCC(C(=O)c3ccc(Cl)cc3C)C2)cn1 (stereo not drawn)	-25% (inactive)
CN(C)C(=O)C12CCC(C)(c3nc4ccccc4nc31)C2(C)C (stereo not drawn)	5% (inactive)
CCOC(=O)c1ccc(N2C(=O)C(CC(N)=O)N(CCc3ccc(OC)c(OC)c3)C2=S)cc1 (stereo not drawn)	21% (inactive)
Cc1cnc(C(=O)NCCc2ccc(S(=O)(=O)NC(=O)NC3CCCCC3)cc2)cn1	4% (inactive)
COc1cccc2c1C(=O)O/C2=C/c1ccc2c(c1)OCO2	8% (inactive)
COc1ccc(C2N3CC4(C)CN2CC(C)(C3)C4)cc1OC (stereo not drawn)	6% (inactive)
